Compounds with a hit are over-represented: about 6.5% of the library has one in this group of screens.
FMDV antiviral – antivirals against foot and mouth disease virus; 1.2% of 410,000 active; AID 1159524; Potency, µM (series often up to 57.9 µM), for inactives: at the highest dose activity change, negative = inhibition, most hits filed as inhibitors; FMDV antiviral cell-based qHTS; calls by dose curve; tested in HEK293T cells; also: read-out not given here; potency is read from the fitted curve at half-maximal effect; nearly all actives have a fitted effect of over 45% in size
HCMV antiviral – inhibitors of human cytomegalovirus; activity change, negative = inhibition, % at 57.5 µM; 4.5% of 410,000 active; AID 1259415; HFF cells, HCMV-luciferase reporter, 72 h; active compounds read low; in the data active = activity change below about -60%; inconclusive = no clear call, values can overlap the other calls; inactive = above about -39%
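Screen run at 2 compound doses on HFFs infected with reporter HCMV, MOI 1 PFU/cell. Luciferase activity from cell lysates at 72 h post infection gave inhibition relative to buffer-only and Salinomycin wells.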
VACV Venus inh – vaccinia inhibition (Venus reporter); Vaccinia virus Venus reporter expression, fluorescence; Potency, µM (series often up to 36.5 µM), for inactives: at the top dose activity change, negative = inhibition, hits mostly inhibitors; 0.46% of 330,000 active; AID 720580; calls by dose curve; tested in A549 cells; also: potency is read from the fitted curve at half-maximal effect; nearly all actives have a fitted effect of over 30% in size
VACV mCherry inh – inhibitors of vaccinia virus infection (mCherry reporter signal). Potency, µM (series often up to 36.5 µM), without a hit: at the highest dose activity change, negative = inhibition, hits mostly inhibitors. Vaccinia virus mCherry reporter infection, fluorescence. 0.63% of 310,000 active; calls by dose curve; tested in A549 cells; also: potency is read from the fitted curve at half-maximal effect; nearly all actives have a fitted effect of over 35% in size
Lassa entry inh – blocks Lassa virus binding to or entry into cells; Lassa virus pseudotype entry inhibition, cell reporter; Potency, µM (titrated, usually from 37.9 µM), for inactives: at the top dose activity change, negative = inhibition, usual class: inhibitors; 1.2% of 300,000 active; AID 540256; calls by dose curve; tested in HEK293 cells; also: potency is read from the fitted curve at half-maximal effect; nearly all actives have a fitted effect of over 50% in size
Marburg entry inh – blocks Marburg virus binding to or entry into cells. Marburg virus pseudotyped entry inhibition, cell reporter. Potency, µM (titrated, usually from 37.8 µM), for inactives: at the top dose activity change, negative = inhibition, usual class: inhibitors. 1.8% of 300,000 active; calls by dose curve; tested in HEK293 cells; also: potency is read from the fitted curve at half-maximal effect
Active calls of the source: *; i = inactive; ? = inconclusive; · = not tested or not shown; [ ] = another dose, or the depositor's remark. % is scaled to controls: 0 for no effect and ±100 for the full control effect.

SMILES | FMDV antiviral | HCMV antiviral | VACV Venus inh | VACV mCherry inh | Lassa entry inh | Marburg entry inh
O=C(/C=C/c1cccs1)Nc1ccc(Br)cn1 | 41% | -66* | -29% | -21% | ? | ?
CCOc1ccc(NC(=S)N2CCN(C/C=C/c3ccccc3)CC2)cc1 | -5% | -30 | ? | ? | · | -21%[46.1 µM]
COc1ccc(NC(=O)c2cc3ccccc3cc2OC)cc1 | 14% | 174 | ? | -23% | ? | -24%
O=C(Nc1ccn(Cc2c(F)c(F)cc(F)c2F)n1)c1ccc(COc2ccccc2Cl)cc1 | -16% | -71* | ? | -24% | ? | ?
CCN=C1S/C(=C\c2cc(OCC)c(O)cc2Br)C(=O)N1CC | 32µM* | -9 | ? | ? | ? | ?
COCCn1c(N2CCN(c3ccccc3)CC2)nc2c1c(=O)n(C)c(=O)n2C | ? | -22 | -2% | -15% | · | 0%[46.1 µM]
Clc1cccc(-n2ncc3c(N4CCCCCC4)ncnc32)c1 | -17% | ? | 6% | 3% | ? | ·
CCS(=O)(=O)c1nnnn1-c1ccccc1S(C)(=O)=O | 40µM* | -93* | ? | ? | 20%[14.3 µM] | ?
Cc1cccc(CNC(=O)c2ccc3c(c2)N(C)C(=O)C2CCCCN32)c1 (centres undefined) | 9% | -6 | -11% | -7% | ? | ·
CCOc1ccc(CCNC(=O)c2cc3c(-c4cccc(OC)c4)nn(C)c3s2)cc1OCC | ? | -63* | ? | ? | ? | ?
Cc1ccc(OCCn2c(C3CC(=O)N(Cc4ccc(F)cc4)C3)nc3ccccc32)c(C)c1 (centres undefined) | -28% | -92* | ? | -10% | ? | ?
COC1(OC)C(/C=C/c2ccc(C)cc2)C(C#N)(C#N)C1(OC)OC (centres undefined) | 22µM* | 2 | 28µM* | 14µM* | ? | ?
O=C(CSCc1ccc(Cl)cc1)N/N=C/c1ccccc1 | -1% | -21 | · | · | -5% | 5%
N/C(=N\OC(=O)COc1ccc(Br)cc1Cl)c1ccccn1 | -36% | 22 | -18% | 5% | 2µM* | ?
CC#C[C@H](C)[C@@H](OCOC)[C@H](C[C@H](C)Cc1cc(Br)cc(OCc2ccccc2)c1OC)OC | · | · | · | · | · | -10%[14.2 µM]
O=C(NCc1cccc(C(F)(F)F)c1)c1ccc2sc([C@@H]3O[C@H](CO)[C@H](O)[C@H](O)[C@H]3O)nc2c1 | -13% | -7 | -9% | 0% | · | ·
COC(=O)c1ccc(NC(=O)CSc2nc3ccc(N4C(=O)C5C6C=CC(C6)C5C4=O)cc3s2)cc1 (centres undefined) | 14µM* | -64* | 7.1µM* | ? | ? | ?
COc1ccc(CCN2CC(C(=O)NCCc3cnn(C)c3)CCC2=O)cc1 (centres undefined) | 5% | 5 | · | · | · | ·
COc1ccc(-c2nc3ccccc3o2)cc1NC(=O)c1cccnc1 | 3% | 24 | -2% | -12% | 15%[46.1 µM] | -29%[46.1 µM]
COc1cccc(CNc2nc3cc(-c4ccsc4)sc3c(=O)n2C)c1OC | 32µM* | -68* | -14% | 13% | · | ·
Cn1cc([N+](=O)[O-])c(C(=O)Nc2ccn(C34CC5CC(CC(C5)C3)C4)n2)n1 | -17% | -95* | -2% | -5% | 9% | ?
CC(=O)N1CCN(c2c(F)c(F)c(C(F)(F)F)c(F)c2F)CC1 | ? | -61* | -25% | -23% | 6% | ?
Cc1cc(Br)ccc1NC(=O)CNC(=O)Cn1ncc(Cl)c(Cl)c1=O | 6.3µM* | -101* | -8% | -4% | · | -26%[46.1 µM]
Cc1ccc(NC(=O)c2ccco2)c(OCc2cc(=O)n3cc(C)sc3n2)c1 | -18% | -34 | -9% | -18% | 28%[46.1 µM] | ·
c1ccc(CN2CCN(c3nc(-c4ccccn4)nc4ccccc34)CC2)cc1 | 15% | -99* | -8% | -6% | 13% | 10%[46.1 µM]
SMILES | FMDV antiviral | HCMV antiviral | VACV Venus inh | VACV mCherry inh | Lassa entry inh | Marburg entry inh
COc1ccc(Cc2noc(CN3CCN(Cc4cccc(Cl)c4)CC3)n2)cc1OC | ? | -37 | -15% | -8% | ? | ?
CNC(=S)N/N=C/c1cccc(OCc2ccccc2F)c1 | -9% | 6 | -25% | -5% | 4µM* | ?
CC(OC(=O)/C=C/c1ccco1)C(=O)Nc1cccc([N+](=O)[O-])c1 (centres undefined) | ? | 5 | -29% | -23% | -16% | ?
C=CCc1ccccc1OCC(O)CN1CCN(c2ccccc2F)CC1 (centres undefined) | ? | 21 | -47% | · | 2% | -36%
COc1cc(CN2CCN(Cc3ccc(SC)cc3)CC2)cc(OC)c1O | ? | 9 | -1% | -27% | -15% | -9%[46.1 µM]
Nc1c(C(=O)Nc2ccc(Cl)c(C(F)(F)F)c2)sc2nc(-c3ccncc3)ccc12 | ? | -20 | -15% | -20% | ? | 0%[46.1 µM]
CO/N=C/NC(=O)NOCc1c(Cl)cccc1Cl | 0% | -104* | -19% | · | 19% | -5%
CCOC(=O)c1sc(NC(=O)Nc2ccccc2F)nc1C | ? | ? | -18% | -21% | ? | 2.2µM*
CCCC[n+]1ccn(-c2nc3ccccc3nc2[N-]S(=O)(=O)c2ccccc2)c1 | · | 20 | -7% | -3% | ? | 16%
CN(C)c1ccc(/C=N/NC(=S)NCc2ccccc2)cc1 | 21% | -19 | -11% | -3% | 0.28µM* | -1%
COc1ccccc1C(=O)Nc1cccc(N2CCC(NCc3cnn(-c4ccccc4)n3)CC2)c1 | -19% | · | -30% | -7% | · | ·
CCn1c(COc2ccc(C)cc2)nnc1SCc1nc2ccccc2[nH]1 | ? | -65* | · | · | -14% | ?
COc1ccc(Nc2cc(Nc3cc(OC)c(OC)c(OC)c3)ncn2)cc1 | ? | -90* | -10% | -26% | -11% | 16µM*
CNCCCC1Sc2ccccc2Oc2ccccc21 (centres undefined) | ? | 14 | -30% | ? | ? | ?
COc1ccc(CNc2ncnc3sccc23)cc1 | ? | -73* | -18% | i | -29% | ?
O=C(C[N+]12CCCc3cccc(c31)CCC2)c1ccccc1 | · | · | ? | -11% | · | ·
COc1ccc2nc3cc(Cl)ccc3c(Nc3cc(CN4CCCC4)c(O)c(CN4CCCC4)c3)c2n1 | · | -100* | · | · | · | ·
O=C1C2CC=CCC2C(=O)N1CC(=O)N(Cc1ccccc1)C1CCS(=O)(=O)C1 (centres undefined) | 3% | 20 | · | · | 16% | ?
CCCS(=O)(=O)NC(=O)C1(C)CCCN(C(=O)c2ccccc2Br)C1 (centres undefined) | -6% | 2 | 7% | 5% | · | ·
COc1ccc(C2CC(=O)N(Cc3ccc(F)cc3)c3ccccc3S2)cc1OC (centres undefined) | 40µM* | 18 | -17% | -23% | · | 0%[46.1 µM]
CC1(C)Oc2cc3oc(-c4cc(O)cc(O)c4)cc3cc2CC1O (centres undefined) | 11µM* | -30 | -4% | -10% | · | ·
Cc1cc(C)c(NC(=O)Cc2csc(C)n2)c(Cl)c1 | 5% | -61* | -12% | 3% | ? | -5%[46.1 µM]
COc1cc(OC)cc(-c2nnc(NC(=O)CCS(=O)(=O)c3ccc(C)cc3)o2)c1 | -15% | -8 | ? | 7.9µM* | ? | -12%[46.1 µM]
COc1ccc(C2=NN(CC(=O)NCCCN(C)c3ccccc3)C(=O)CC2)cc1 | -16% | 69 | -14% | -26% | -16%[46.1 µM] | ·

Bioassay records deposited in PubChem by National Center for Advancing Translational Sciences (NCATS).
